From ChEMBL document CHEMBL2218924, “A broad activity screen in support of a chemogenomic map for kinase signalling research and drug discovery” (Biochem J, 2013)

Molecular target: Casein kinase I isoform gamma-1 (Homo sapiens) (UniProt Q9HCP0)
Details: at 1 µM

Chain of Casein kinase I isoform gamma-1 (Homo sapiens) (Q9HCP0 whole entry, looked up, canonical isoform): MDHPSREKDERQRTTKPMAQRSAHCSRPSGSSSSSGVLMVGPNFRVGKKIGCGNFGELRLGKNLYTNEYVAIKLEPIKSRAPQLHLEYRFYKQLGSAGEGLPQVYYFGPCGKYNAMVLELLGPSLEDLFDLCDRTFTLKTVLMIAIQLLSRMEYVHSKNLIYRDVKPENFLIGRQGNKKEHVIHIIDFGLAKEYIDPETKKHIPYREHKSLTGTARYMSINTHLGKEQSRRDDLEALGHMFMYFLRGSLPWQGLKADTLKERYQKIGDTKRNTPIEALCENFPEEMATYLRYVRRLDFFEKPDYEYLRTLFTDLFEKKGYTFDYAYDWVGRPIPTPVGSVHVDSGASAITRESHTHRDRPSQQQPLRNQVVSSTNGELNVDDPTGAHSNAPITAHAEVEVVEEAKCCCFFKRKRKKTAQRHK

Question: With `COc1ccc2c(c[n+](C)c3c4cc5c(cc4ccc23)OCO5)c1OC` as the compound, how does the residual activity read?
Answer: Its residual activity is 80%.

Question: For `COC(=O)[C@@]1(O)C[C@H]2O[C@]1(C)n1c3ccccc3c3c4c(c5c6ccccc6n2c5c31)C(=O)NC4`, which residual activity is on record?
Answer: Its residual activity is 93%.

Question: `N/C(=N\[N+](=O)[O-])N/N=C\c1ccc(-c2cccc([N+](=O)[O-])c2)o1` was tested. Which residual activity did it give?
Answer: The residual activity was 88%.

Question: How did the residual activity turn out when `COc1cc2ncnc(Nc3ccc(OCc4ccccc4)cc3)c2cc1OC` was run?
Answer: Its residual activity is 95%.

Question: For `CCn1cnc2c(Nc3cccc(Cl)c3)nc(N[C@@H]3CCCC[C@@H]3N)nc21`, which residual activity is on record?
Answer: Its residual activity is 30%.

Question: With `O=C1Nc2ccc3ncsc3c2/C1=C/c1c[nH]cn1` as the compound, how does the residual activity read?
Answer: Its residual activity is 70%.

Question: `O=c1[nH]c2ccccc2n1C1CCN(Cc2ccc(-c3nc4cc5[nH]cnc5cc4nc3-c3ccccc3)cc2)CC1` was tested. Which residual activity did it give?
Answer: The residual activity was 90%.

Question: With `C[S+]([O-])c1ccc(-c2nc(-c3ccc(F)cc3)c(-c3ccncc3)[nH]2)cc1` (stereo not given) as the compound, how does the residual activity read?
Answer: Its residual activity is 119%.

Question: `O=[N+]([O-])/C=C/c1ccc2c(c1)OCO2` was tested. Which residual activity did it give?
Answer: The residual activity was 83%.

Question: `CC(C)[C@H](CO)Nc1nc(Nc2cccc(Cl)c2)c2ncn(C(C)C)c2n1` was tested. Which residual activity did it give?
Answer: Its residual activity is 10%.

Question: Which residual activity does the source give for `CC(C)(C)c1cc(C=C(C#N)C#N)cc(Br)c1O` here?
Answer: Its residual activity is 104%.

Question: `COc1cc(OC)c(/C=C2\C(=O)Nc3ccccc32)c(OC)c1` was tested. Which residual activity did it give?
Answer: The residual activity was 101%.

Molecular target: Casein kinase I isoform gamma-1 (Homo sapiens) (UniProt Q9HCP0)
Details: at 10 µM

Question: `COc1ccc2c(c[n+](C)c3c4cc5c(cc4ccc23)OCO5)c1OC` was tested. Which residual activity did it give?
Answer: The residual activity was 71%.

Question: How did the residual activity turn out when `COC(=O)[C@@]1(O)C[C@H]2O[C@]1(C)n1c3ccccc3c3c4c(c5c6ccccc6n2c5c31)C(=O)NC4` was run?
Answer: The residual activity was 57%.

Question: `N/C(=N\[N+](=O)[O-])N/N=C\c1ccc(-c2cccc([N+](=O)[O-])c2)o1` was tested. Which residual activity did it give?
Answer: Its residual activity is 82%.

Question: `COc1cc2ncnc(Nc3ccc(OCc4ccccc4)cc3)c2cc1OC` was tested. Which residual activity did it give?
Answer: Its residual activity is 95%.

Question: Which residual activity does the source give for `COc1ccc2c(c1)/C(=C/c1cnc[nH]1)C(=O)N2` here?
Answer: Its residual activity is 67%.

Question: Which residual activity does the source give for `CCn1cnc2c(Nc3cccc(Cl)c3)nc(N[C@@H]3CCCC[C@@H]3N)nc21` here?
Answer: Its residual activity is 6%.

Question: `O=C1Nc2ccc3ncsc3c2/C1=C/c1c[nH]cn1` was tested. Which residual activity did it give?
Answer: Its residual activity is 28%.

Question: With `O=c1[nH]c2ccccc2n1C1CCN(Cc2ccc(-c3nc4cc5[nH]cnc5cc4nc3-c3ccccc3)cc2)CC1` as the compound, how does the residual activity read?
Answer: Its residual activity is 62%.

Question: `C[S+]([O-])c1ccc(-c2nc(-c3ccc(F)cc3)c(-c3ccncc3)[nH]2)cc1` (stereo not given) was tested. Which residual activity did it give?
Answer: Its residual activity is 61%.

Question: `CC(C)[C@H](CO)Nc1nc(Nc2cccc(Cl)c2)c2ncn(C(C)C)c2n1` was tested. Which residual activity did it give?
Answer: Its residual activity is 1%.

Question: `CC(C)(C)c1cc(C=C(C#N)C#N)cc(Br)c1O` was tested. Which residual activity did it give?
Answer: Its residual activity is 97%.

Question: `COc1cc(OC)c(/C=C2\C(=O)Nc3ccccc32)c(OC)c1` was tested. Which residual activity did it give?
Answer: The residual activity was 70%.

Question: How did the residual activity turn out when `c1cc(-c2cnn3cc(-c4ccc(OCCN5CCCCC5)cc4)cnc23)ccn1` was run?
Answer: The residual activity was 63%.

Molecular target: Casein kinase I isoform delta (Homo sapiens) (UniProt P48730)
Details: at 1 µM

Chain of Casein kinase I isoform delta (Homo sapiens) (P48730 whole entry, looked up, canonical isoform): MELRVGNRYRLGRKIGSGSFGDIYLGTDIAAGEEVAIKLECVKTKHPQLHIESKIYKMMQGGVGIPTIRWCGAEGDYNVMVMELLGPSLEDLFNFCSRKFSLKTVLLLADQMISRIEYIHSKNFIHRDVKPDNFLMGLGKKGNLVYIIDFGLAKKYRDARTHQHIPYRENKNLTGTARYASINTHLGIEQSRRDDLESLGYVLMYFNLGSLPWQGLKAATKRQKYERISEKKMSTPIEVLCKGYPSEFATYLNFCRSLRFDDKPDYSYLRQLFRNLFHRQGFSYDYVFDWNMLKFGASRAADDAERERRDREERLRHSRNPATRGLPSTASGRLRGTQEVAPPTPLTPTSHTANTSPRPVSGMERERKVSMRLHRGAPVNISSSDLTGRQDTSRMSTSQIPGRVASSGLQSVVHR

Question: For `COC(=O)[C@@]1(O)C[C@H]2O[C@]1(C)n1c3ccccc3c3c4c(c5c6ccccc6n2c5c31)C(=O)NC4`, which residual activity is on record?
Answer: Its residual activity is 79%.

Question: With `N/C(=N\[N+](=O)[O-])N/N=C\c1ccc(-c2cccc([N+](=O)[O-])c2)o1` as the compound, how does the residual activity read?
Answer: Its residual activity is 80%.

Question: Which residual activity does the source give for `COc1cc2ncnc(Nc3ccc(OCc4ccccc4)cc3)c2cc1OC` here?
Answer: Its residual activity is 77%.

Question: For `COc1ccc2c(c1)/C(=C/c1cnc[nH]1)C(=O)N2`, which residual activity is on record?
Answer: The residual activity was 81%.

Question: `CCn1cnc2c(Nc3cccc(Cl)c3)nc(N[C@@H]3CCCC[C@@H]3N)nc21` was tested. Which residual activity did it give?
Answer: Its residual activity is 89%.

Question: Which residual activity does the source give for `CCc1nc(-c2ccc(OC)cc2)[nH]c1-c1ccncc1` here?
Answer: The residual activity was 74%.

Question: For `O=C1Nc2ccc3ncsc3c2/C1=C/c1c[nH]cn1`, which residual activity is on record?
Answer: The residual activity was 23%.

Question: How did the residual activity turn out when `O=c1[nH]c2ccccc2n1C1CCN(Cc2ccc(-c3nc4cc5[nH]cnc5cc4nc3-c3ccccc3)cc2)CC1` was run?
Answer: Its residual activity is 84%.

Question: Which residual activity does the source give for `O=[N+]([O-])/C=C/c1ccc2c(c1)OCO2` here?
Answer: The residual activity was 98%.

Question: `CC(C)[C@H](CO)Nc1nc(Nc2cccc(Cl)c2)c2ncn(C(C)C)c2n1` was tested. Which residual activity did it give?
Answer: Its residual activity is 74%.

Question: For `O=C1NC(=O)c2c1c1c3ccccc3n3c1c1c2c2ccccc2n1C1CCC3O1`, which residual activity is on record?
Answer: The residual activity was 75%.

Question: How did the residual activity turn out when `CN[C@@H]1C[C@H]2O[C@@](C)([C@@H]1OC)n1c3ccccc3c3c4c(c5c6ccccc6n2c5c31)C(=O)NC4` was run?
Answer: Its residual activity is 77%.

Question: How did the residual activity turn out when `CC(C)(C)c1cc(C=C(C#N)C#N)cc(Br)c1O` was run?
Answer: The residual activity was 99%.

Question: With `COc1cc(OC)c(/C=C2\C(=O)Nc3ccccc32)c(OC)c1` as the compound, how does the residual activity read?
Answer: The residual activity was 37%.

Question: Which residual activity does the source give for `c1cc(-c2cnn3cc(-c4ccc(OCCN5CCCCC5)cc4)cnc23)ccn1` here?
Answer: The residual activity was 21%.

Molecular target: Casein kinase I isoform delta (Homo sapiens) (UniProt P48730)
Details: at 10 µM

Question: For `COC(=O)[C@@]1(O)C[C@H]2O[C@]1(C)n1c3ccccc3c3c4c(c5c6ccccc6n2c5c31)C(=O)NC4`, which residual activity is on record?
Answer: The residual activity was 37%.

Question: How did the residual activity turn out when `N/C(=N\[N+](=O)[O-])N/N=C\c1ccc(-c2cccc([N+](=O)[O-])c2)o1` was run?
Answer: The residual activity was 76%.

Question: `COc1cc2ncnc(Nc3ccc(OCc4ccccc4)cc3)c2cc1OC` was tested. Which residual activity did it give?
Answer: The residual activity was 79%.

Question: For `COc1ccc2c(c1)/C(=C/c1cnc[nH]1)C(=O)N2`, which residual activity is on record?
Answer: Its residual activity is 37%.

Question: `CCn1cnc2c(Nc3cccc(Cl)c3)nc(N[C@@H]3CCCC[C@@H]3N)nc21` was tested. Which residual activity did it give?
Answer: Its residual activity is 51%.

Question: Which residual activity does the source give for `CCc1nc(-c2ccc(OC)cc2)[nH]c1-c1ccncc1` here?
Answer: The residual activity was 37%.

Question: With `O=C1Nc2ccc3ncsc3c2/C1=C/c1c[nH]cn1` as the compound, how does the residual activity read?
Answer: The residual activity was 4%.

Question: For `O=c1[nH]c2ccccc2n1C1CCN(Cc2ccc(-c3nc4cc5[nH]cnc5cc4nc3-c3ccccc3)cc2)CC1`, which residual activity is on record?
Answer: Its residual activity is 53%.

Question: For `O=[N+]([O-])/C=C/c1ccc2c(c1)OCO2`, which residual activity is on record?
Answer: Its residual activity is 113%.

Question: Which residual activity does the source give for `CC(C)[C@H](CO)Nc1nc(Nc2cccc(Cl)c2)c2ncn(C(C)C)c2n1` here?
Answer: Its residual activity is 23%.

Question: `O=C1NC(=O)c2c1c1c3ccccc3n3c1c1c2c2ccccc2n1C1CCC3O1` was tested. Which residual activity did it give?
Answer: The residual activity was 75%.

Question: `CN[C@@H]1C[C@H]2O[C@@](C)([C@@H]1OC)n1c3ccccc3c3c4c(c5c6ccccc6n2c5c31)C(=O)NC4` was tested. Which residual activity did it give?
Answer: Its residual activity is 46%.

Question: For `CC(C)(C)c1cc(C=C(C#N)C#N)cc(Br)c1O`, which residual activity is on record?
Answer: The residual activity was 48%.

Question: Which residual activity does the source give for `COc1cc(OC)c(/C=C2\C(=O)Nc3ccccc32)c(OC)c1` here?
Answer: The residual activity was 6%.

Question: With `c1cc(-c2cnn3cc(-c4ccc(OCCN5CCCCC5)cc4)cnc23)ccn1` as the compound, how does the residual activity read?
Answer: Its residual activity is 3%.
